In the supplement of paper PMC3545927:
This is one part of the list. How many sequences the whole screen found active is unknown.

Biological target: furin, P09958
Assay: furin cleavage Z-score vs untreated control; higher = more cleavage, active = 3.5 or more, inactive = 1 or less, 8 variable residues between constant flanks
In short: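 Furin cleavage was scored on 8-mer peptides joined to a cDNA oligonucleotide and bound to magnetic beads at the N-terminus. Digestion with purified furin (1:10 enzyme:substrate, 0.01 ml, 50 mM HEPES pH 7.5, CaCl2, NaCl) lasted 7.5, 15 or 30 min. Freed DNA was tagged with adapters by PCR, sequenced and counted; the cleavage Z-score is the lowess-adjusted log count versus furin-free reactions, scaled by median absolute deviation.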

furin, P09958, sequence (P09958 whole entry): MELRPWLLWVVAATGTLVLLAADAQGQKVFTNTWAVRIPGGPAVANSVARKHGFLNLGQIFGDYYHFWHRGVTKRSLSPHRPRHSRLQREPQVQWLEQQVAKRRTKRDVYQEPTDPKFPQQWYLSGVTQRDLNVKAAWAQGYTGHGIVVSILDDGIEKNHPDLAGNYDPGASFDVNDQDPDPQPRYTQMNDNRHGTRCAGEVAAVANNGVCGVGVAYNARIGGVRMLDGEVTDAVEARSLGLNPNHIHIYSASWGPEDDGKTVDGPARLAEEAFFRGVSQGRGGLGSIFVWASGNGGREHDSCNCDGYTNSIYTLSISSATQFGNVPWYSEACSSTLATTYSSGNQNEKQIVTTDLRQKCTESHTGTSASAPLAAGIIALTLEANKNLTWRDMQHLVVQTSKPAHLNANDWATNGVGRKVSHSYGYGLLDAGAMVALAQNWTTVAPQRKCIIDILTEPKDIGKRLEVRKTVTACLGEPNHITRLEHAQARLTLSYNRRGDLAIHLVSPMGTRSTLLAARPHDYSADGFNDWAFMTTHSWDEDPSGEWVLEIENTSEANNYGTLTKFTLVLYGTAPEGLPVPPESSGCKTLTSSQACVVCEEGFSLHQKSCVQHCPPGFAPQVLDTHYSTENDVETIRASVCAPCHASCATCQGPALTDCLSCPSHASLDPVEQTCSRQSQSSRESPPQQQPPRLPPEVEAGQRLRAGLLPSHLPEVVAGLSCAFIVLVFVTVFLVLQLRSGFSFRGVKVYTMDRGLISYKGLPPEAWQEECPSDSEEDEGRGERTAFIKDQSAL

Sequence	furin cleavage Z-score (7.5 min)	furin cleavage Z-score (15 min)	furin cleavage Z-score (30 min)
CAQVPSPEFFAGNASASA [HC1218]	-1.13 (inactive)	-0.661 (inactive)	0.459 (inactive)
CAVTVPHPNIAGNASASA [HC838]	0.905 (inactive)	1.12	1.65
CASLLAPGAKAGNASASA [HC361]	-0.751 (inactive)	-1.11 (inactive)	-0.788 (inactive)
CADKRRSVRIAGNASASA [FS-1669]	0.236 (inactive)	-0.291 (inactive)	0.74 (inactive)
CANKRRSVRFAGNASASA [FS-833]	5.74 (active)	7.19 (active)	8.22 (active)
CARTQRSTEIAGNASASA [FS-2614]	1.54	2.65	3.99 (active)
CARKRRSVNPAGNASASA [FS-2702]	11.8 (active)	12.1 (active)	9.6 (active)
CARAERKTEIAGNASASA [FS-2881]	-0.287 (inactive)	1.15	-0.302 (inactive)
CAMKRRSVTMAGNASASA [FS-2126]	1.48	0.933 (inactive)	2.48
CAVERRSVNKAGNASASA [FS-1814]	-1.15 (inactive)	-0.638 (inactive)	-0.108 (inactive)
CARKPRCGNPAGNASASA [FU7]	0.143 (inactive)	2	0.939 (inactive)
CAEVPCHIPSAGNASASA [HC2364]	0.695 (inactive)	0.0124 (inactive)	0.569 (inactive)
CAAKQRERRYAGNASASA [FS-1300]	9.27 (active)	10.1 (active)	7.92 (active)
CAAKQRPPRSAGNASASA [FS-1301]	8.85 (active)	8.91 (active)	7.56 (active)
CAAKQNVQLIAGNASASA [HC364]	1.11	2.16	-0.868 (inactive)
CADGGRPPRSAGNASASA [FS-1114]	2.6	2.51	3.55 (active)
CAQGGRPPRPAGNASASA [FS-1055]	-0.328 (inactive)	-0.378 (inactive)	0.24 (inactive)
CAATATPPGSAGNASASA [HC834]	-1.04 (inactive)	-0.000581 (inactive)	-0.987 (inactive)
CAVFERVSRSAGNASASA [FS-733]	5.52 (active)	7.31 (active)	6.35 (active)
CAADHRFYRYAGNASASA [FS-1507]	-0.685 (inactive)	-0.762 (inactive)	0.166 (inactive)
CAMEECVQHLAGNASASA [HC23]	0.873 (inactive)	1.67	1.34

Sequence	furin cleavage Z-score (7.5 min)	furin cleavage Z-score (15 min)	furin cleavage Z-score (30 min)
CASGPWITPRAGNASASA [HC460]	-0.377 (inactive)	1.52	-0.355 (inactive)
CAITSRIIRSAGNASASA [FS-1217]	9.87 (active)	8.44 (active)	6.88 (active)
CADGGRVSRSAGNASASA [FS-223]	3.4	4.59 (active)	5.66 (active)
CAITNRPPRSAGNASASA [FS-1216]	2.7	5.07 (active)	2.23
CATTPCSSSWAGNASASA [HC1897]	-0.808 (inactive)	1.71	-0.0324 (inactive)
CAEATTPCSGAGNASASA [HC1963]	-1.21 (inactive)	-0.00595 (inactive)	0.567 (inactive)
CAREMEECSQAGNASASA [HC1793]	0.916 (inactive)	-0.677 (inactive)	1.51
CAWETARHTPAGNASASA [HC1569]	0.673 (inactive)	0.503 (inactive)	-0.633 (inactive)
CAPKGPVIQMAGNASASA [HC707]	-0.0909 (inactive)	0.949 (inactive)	0.762 (inactive)
CAVVNCSMSYAGNASASA [HC2041]	0.601 (inactive)	1.6	-0.0752 (inactive)
CATARRHGRDAGNASASA [FS-878]	6.42 (active)	7.12 (active)	6.27 (active)
CAAPGRDGRDAGNASASA [FS-397]	-0.000356 (inactive)	-1.26 (inactive)	-0.555 (inactive)
CATAARRLRDAGNASASA [FS-382]	1.54	3.67 (active)	3.74 (active)
CAGRTGRGKPAGNASASA [HC905]	-1.05 (inactive)	-0.843 (inactive)	-1.55 (inactive)
CARKKRLENRAGNASASA [FS-2214]	1.32	0.582 (inactive)	0.84 (inactive)
CAHKSRKERRAGNASASA [FS-536]	1.88	4.97 (active)	3.69 (active)
CARKKRIKRRAGNASASA [FS-2266]	13.1 (active)	14.5 (active)	11.5 (active)
CADSSRIKRRAGNASASA [FS-1449]	8.08 (active)	10.6 (active)	8.94 (active)
CADISRIKRGAGNASASA [FS-756]	2.64	4.17 (active)	2.27
CAWVCCSMSYAGNASASA [HC1988]	0.172 (inactive)	0.44 (inactive)	1.05
CARPLRGVSGAGNASASA [FS-3018]	-0.934 (inactive)	-0.697 (inactive)	-0.66 (inactive)
